# Screens as filed in PubChem BioAssay.
# Tau fluor cs – counter-screen for tau fibril formation inhibitors | tau K18 P301L Alexa594 fluorescence, heparin fibrillization | Potency, µM (series often up to 57.7 µM) | 280,000 compounds, 0.93% hits | AID 1463; note: nearly all actives have a fitted effect of over 55% in size
#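 Human tau K18 P301L (15 uM unlabeled, 0.24 uM Alexa 594-labeled) in 100 mM sodium acetate pH 7 with 20 uM heparin, 6 hr at 37 C. ThT 30 uM added, 1 hr ambient; Alexa 594 FP and total fluorescence read at 555/632 nm.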
# Tau fibril FP – blocks human tau fibril formation measured by polarization | K18 P301L tau heparin fibrillization, Alexa594 FP, 6 h | AID 1468 | Potency, µM (titrated, usually from 57.7 µM), hits mostly inhibitors | 280,000 compounds, 0.39% hits | P10636; note: nearly all actives have a fitted effect of over 55% in size
# Target sequence (P10636 561-689 P618L limits assumed): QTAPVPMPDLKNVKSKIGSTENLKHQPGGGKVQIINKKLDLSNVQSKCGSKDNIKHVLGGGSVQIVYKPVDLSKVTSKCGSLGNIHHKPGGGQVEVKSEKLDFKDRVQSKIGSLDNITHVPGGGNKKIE
#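 Heparin (20 uM) drove fibril formation of recombinant tau K18 P301L, 15 uM unlabeled with 0.24 uM Alexa 594 label, for 6 hr at 37 C in 100 mM sodium acetate pH 7. Fluorescence polarization (555/632 nm) read 1 hr after 30 uM ThT.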
# JMJD2E inh – JMJD2E (human) inhibition. JMJD2E catalytic domain, FDH-coupled NADH fluorescence (FDH is formaldehyde dehydrogenase). Potency, µM (doses to about 57.1 µM), usual class: inhibitors. B2RXH2. 230,000 compounds, 1.6% hits; active = well fitted inhibition curve with a large enough effect, not every such curve was filed as active; inconclusive = small, poorly fitted or top-dose-only effect, or another doubt; inactive = no such curve, though single readings can be large or run the other way; note: nearly all actives have a fitted effect of over 50% in size
# Tau ThT inhib – blocks human tau fibril formation measured by thioflavin T; P10636; AID 1460; Potency, µM (top dose mostly 57.4 µM), actives largely listed as inhibitors; recombinant tau K18 P301L, heparin-induced fibrillization, ThT fluorescence; 270,000 compounds, 2.1% hits; note: nearly all actives have a fitted effect of over 55% in size
#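 Fibril formation assay: tau K18 P301L at 15 uM with trace Alexa 594 label, heparin inducer 20 uM, pH 7 sodium acetate buffer, 37 C for 6 hr; endpoint ThT signal.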
# RGS12 GoLoco inh – inhibitors of human Gai1-RGS12 GoLoco interaction (red fluorophore) | Gai1:RGS12 GoLoco peptide FP, rhodamine, 10 min | Potency, µM (highest dose often 61.6 µM), actives largely listed as inhibitors | 230,000 compounds, 0.44% hits | AID 880; active = well fitted inhibition curve with a large enough effect, not every such curve was filed as active; inactive = no such curve, though single readings can be large or run the other way; note: nearly all actives have a fitted effect of over 30% in size
# Target sequence (P63096 whole entry, looked up): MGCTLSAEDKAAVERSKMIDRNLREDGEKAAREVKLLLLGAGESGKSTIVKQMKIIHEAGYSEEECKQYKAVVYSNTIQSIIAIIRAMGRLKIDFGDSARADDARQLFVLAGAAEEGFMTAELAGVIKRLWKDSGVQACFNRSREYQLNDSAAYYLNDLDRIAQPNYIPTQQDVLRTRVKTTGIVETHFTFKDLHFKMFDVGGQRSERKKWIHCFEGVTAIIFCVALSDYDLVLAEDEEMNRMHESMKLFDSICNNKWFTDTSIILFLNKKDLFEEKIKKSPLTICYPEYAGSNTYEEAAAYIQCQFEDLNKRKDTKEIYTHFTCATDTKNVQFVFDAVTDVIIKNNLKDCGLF
# Hits are given with their value; i = inactive; ? = inconclusive; nt = no result given; ! = not active in a repeat; [ ] = remark or other dose. In the library only some 3.4% were active in any assay of this set; here they are far more common. Unless noted, calls come from the whole dose curve; as a rule, active = well fitted curve in the direction sought with a large enough effect; inconclusive = small, poorly fitted or top-dose-only effect, or another doubt; inactive = no such curve, though single readings can be large; an effect the other way counts as inactive or inconclusive.
SMILES,Tau fluor cs,Tau fibril FP,JMJD2E inh,Tau ThT inhib,RGS12 GoLoco inh
Cc1ccccc1NC(=O)c1sc2nc3n(c(=O)c2c1C)CCC3,4.5µM[quencher],?,nt,i,nt
CCc1ccc(NC(=O)C(C)n2nnc3sc(-c4ccccc4)cc3c2=O)cc1 (stereo not drawn),i,?,nt,28µM,nt
COc1cccc(NC(=O)CCc2nnc3n(Cc4ccccc4Cl)c(=O)c4ccccc4n23)c1,i,i,nt,i,nt
CC(=O)Nc1ccc(-n2cc3c(c2-c2ccc(C)cc2)c(=O)n(C)c(=O)n3C)cc1,i,i,nt,i,nt
O=[N+]([O-])c1cc([N+](=O)[O-])c2c(=Nc3ccccc3)n(-c3ccccc3)n(O)c2c1,15.8µM[quencher],?,?,14.1µM,i
Cc1ccc(C)c(NC(=O)CSc2nnc(-c3n[nH]c4ccccc34)o2)c1,i,?,?,i,i
Cc1cc(-c2nn(-c3ccccc3)cc2/C=C2\SC(N)=NC2=O)ccc1OC(C)C,?,3.16µM,i,i,i
CCOC(=O)c1c(C)n(-c2ccccc2)c2ccc(OC(=O)c3cccc(Cl)c3)cc12,i,i,nt,i,nt
Cc1ccc(OCC(O)Cn2c3ccccc3c3ccccc32)cc1 (stereo not drawn),?,?,?,i,i
CC(C)(C)n1nnnc1C(c1cccnc1)N1CCN(c2cccc(C(F)(F)F)c2)CC1 (stereo not drawn),i,i,i,i,i
Cc1ccc(O)c(N)c1,nt,nt,nt,nt,i
CN(C)c1ccc(/C=C/C=C2/SC(=S)N(c3ccccc3)C2=O)cc1,0.71µM[fluorescent],i,i,2.5µM,i
CCn1cc(S(=O)(=O)c2cc(C)cc(C)c2)c(=O)c2cc(F)c(N3CCN(c4ccccc4)CC3)cc21,i,i,nt,i,nt
CN1C(=O)/C(=C/c2cc(N=Nc3ccccc3)ccc2O)SC1=S,6.3µM[quencher],?,i,4.5µM,i
Oc1ccc(Br)cc1/C=N/Nc1nc(N2CCCCC2)nc(N2CCOCC2)n1,?,?,i,i,i
Cc1cc(OCCn2cc(C(=O)c3cccs3)c3ccccc32)ccc1Cl,i,?,nt,i,nt
CCOC(=O)C1CCCN(C(=O)Cn2nc(CC)n3c(cc4occc43)c2=O)C1 (stereo not drawn),i,i,nt,i,nt
O=C(Nc1cccc(O)c1)c1cccc(S(=O)(=O)N2CCCC2)c1,i,i,i,i,i
Cc1ccc(Nc2cc(C)nc3nncn23)c(C)c1,i,i,nt,i,nt
COc1ccc(Cn2c(O)c(C=Nc3ccccc3)c3ccccc3c2=O)cc1,?,?,?,i,i
Cc1nc(-c2ccccc2)sc1C(=O)NN,i,?,i,i,i
CCOC(=O)c1cccc(NC(=O)NC(C)c2c(-n3cccc3)sc3c2CCN(C)C3)c1 (stereo not drawn),?,?,nt,i,nt
Cn1c(N/N=C/c2c[nH]c3ccccc23)nc2ccccc21,16µM[quencher],i,?,4.5µM,i
O=C(O)c1ccc2cccnc2n1,i,i,22µM,i,i
COc1ccc(C2C(=O)N(C3CCCCCC3)CC(=O)N2Cc2ccc(C)cc2)cc1 (stereo not drawn),i,i,nt,i,nt
SMILES,Tau fluor cs,Tau fibril FP,JMJD2E inh,Tau ThT inhib,RGS12 GoLoco inh
Cc1ccc(OCC(=O)Nc2ccc3nc(SCC(=O)N(C)c4ccccc4)sc3c2)cc1,?,i,nt,i,nt
Cc1ccc(C2=NC(=O)/C(=C/c3cc(O)c(O)c(Br)c3)S2)cc1,2.8µM[quencher],?,13µM,4µM,i
COc1ccc(-c2nn(C)c3sc(C(=O)Nc4cccc(F)c4)cc23)cc1OC,?,12.6µM,nt,i,nt
CCN(CC)c1ccc(/C=N/NC(=O)c2ccco2)c(O)c1,?,i,14.1µM,?,i
COC(=O)CCCC1=CC2=C(c3ccccc3)C(=O)C(C)(OC(=O)C3CCCC3)C(=O)C2=CN1CC1CC1 (stereo not drawn),i[11.6 µM],i[11.6 µM],11µM!,?,i[14.2 µM]
CCCn1c(=O)c2sccc2n2c(CCCC(=O)N3CCN(c4ccccc4)CC3)nnc12,i,i,nt,i,nt
CC1CN(C(=O)N2CCC(C(=O)NC3CCCCCC3)CC2)c2cc(Cl)ccc2O1 (stereo not drawn),?,?,nt,20µM,nt
CC(C)=C1C(=O)NN(c2ccc(F)c(Cl)c2)C1=O,i,i,i,?,i
COC(=O)c1cc(Cl)ccc1NC(=O)CSc1ncc(S(=O)(=O)c2ccc(Br)cc2)c(=O)[nH]1,i,?,nt,32µM,nt
CCOc1ccc2nc3cc(N)ccc3c(N)c2c1,12.6µM[quencher],?,?,7.08µM,i
Cc1ccc(NC(=O)c2cc(S(=O)(=O)N3CCCCC3)c[nH]2)cc1N(C)C,i,i,nt,i,nt
Cc1c(C(=O)N2CCCCC2)oc2ccc(S(=O)(=O)N3CC(C)CC(C)C3)cc12 (stereo not drawn),?,20µM,i,?,nt
